Each structure is given as a SMILES string. Whole data set: some 110,000 compounds, median “z-score” near -0.1, cut for the highest 2% near 2. The sample holds the highest values, similar compounds and a random draw of the others, so the mix is not that of the screen. Calls of active or inactive are those of the source.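 How the source made its calls: active means z-score in the third read window above 3 or below -3; inactive means the rest.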

Chain of Metabotropic glutamate receptor 8 (Rattus norvegicus) (P70579 whole entry, looked up): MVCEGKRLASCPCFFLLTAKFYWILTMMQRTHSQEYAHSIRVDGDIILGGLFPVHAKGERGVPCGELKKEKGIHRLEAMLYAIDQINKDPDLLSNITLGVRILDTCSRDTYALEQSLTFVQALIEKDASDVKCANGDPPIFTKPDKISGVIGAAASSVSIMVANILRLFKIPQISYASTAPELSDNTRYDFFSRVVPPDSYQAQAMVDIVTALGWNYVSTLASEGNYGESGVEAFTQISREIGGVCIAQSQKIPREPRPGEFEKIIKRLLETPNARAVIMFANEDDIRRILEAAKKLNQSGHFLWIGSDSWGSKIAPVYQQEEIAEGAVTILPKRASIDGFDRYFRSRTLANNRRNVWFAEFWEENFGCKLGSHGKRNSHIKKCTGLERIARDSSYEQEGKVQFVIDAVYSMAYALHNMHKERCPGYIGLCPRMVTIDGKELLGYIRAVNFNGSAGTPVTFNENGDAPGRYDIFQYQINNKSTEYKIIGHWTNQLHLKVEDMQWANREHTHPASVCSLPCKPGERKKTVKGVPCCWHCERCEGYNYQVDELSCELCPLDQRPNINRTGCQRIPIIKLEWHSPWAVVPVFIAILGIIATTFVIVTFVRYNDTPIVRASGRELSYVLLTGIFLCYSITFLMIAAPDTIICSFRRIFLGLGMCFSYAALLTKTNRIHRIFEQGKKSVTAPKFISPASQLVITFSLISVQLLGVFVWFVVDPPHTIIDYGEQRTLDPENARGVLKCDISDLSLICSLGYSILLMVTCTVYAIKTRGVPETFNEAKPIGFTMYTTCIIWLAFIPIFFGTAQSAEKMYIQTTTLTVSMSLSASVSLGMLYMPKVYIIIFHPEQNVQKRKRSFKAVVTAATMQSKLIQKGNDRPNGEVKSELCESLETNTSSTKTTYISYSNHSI

The assay addresses Metabotropic glutamate receptor 8 (Rattus norvegicus) (UniProt P70579). As to the kind of experiment: mGluR8 Gi/Go-coupled signaling modulation – cell-based, rat, thallium flux, HTS, primary screen (AID 488969). As to conditions: HEK293 rat mGluR8, GIRK (G protein-gated inwardly rectifying potassium channel) thallium flux, FluoZin2; at 10 µM; stronger effect = higher value.
`CC/C(=N\Nc1ccccc1)c1c(O)n(C)c(=O)n(C)c1=O`: the z-score amounted to -0.0457.

`O=c1[nH]c(=O)n(Cc2ccccc2)c(O)c1C=Nc1ccc(CN2CCOCC2)cc1` yielded a z-score of -0.0494. The figure for `COc1cc(C2NCc3ccccc3-n3cccc32)ccc1O` (stereo not drawn) is 1.55. Next, `Cc1ccc(C)c(C2(O)CC(C)N(C)CC2C)c1` (stereo not drawn): 0.0958.

`CN1CCC(N(C)c2nc(-c3ccccc3)nc3ccccc23)CC1` registered a z-score of 0.199. The figure for `C/C(=N\Nc1ccccc1)c1c(O)n(C)c(=O)n(C)c1=O` is 3.74 (active); for `CCN1CCN(c2nc3c(c(=O)[nH]2)CCCC3)CC1` it is -0.0782; for `CC12CCCCC1=[N+]([O-])CN2O` (stereo not drawn) it is 0.377. `CCOc1ccc(CC2C(=O)NC(=O)N(c3ccc(CC)cc3)C2=O)cc1` (stereo not drawn): the z-score was -0.531.

As for `CC(=NCC1CCCO1)c1c(O)n(-c2ccc(Cl)cc2)c(=O)[nH]c1=O` (stereo not drawn), the z-score was -1.18. The figure for `O=C(Cc1ccccc1)N1CCN(C/C=C/c2ccccc2)CC1` is 3.68 (active); for `CCN(CC)c1ccc(N=Cc2c(O)n(-c3ccc(Cl)cc3)c(=O)[nH]c2=O)cc1` it is 0.126. The figure for `CN1CCCC1C(O)(c1ccccc1)c1ccccc1` (stereo not drawn) is -0.0177. The figure for `CCC(C)C1N=C(c2ccccc2)c2cc(Cl)ccc2N(CC(=O)NCc2ccco2)C1=O` (stereo not drawn) is -0.0258; for `CCOP(=O)(OCC)C(C)(C)NC(=O)C(Cl)(Cl)Cl` it is 0.176; for `CCCCCCN=C(C)c1c(O)n(CCCC)c(=O)[nH]c1=O` it is -2.32. `OC(c1ccccc1)(c1ccccc1)c1ccncc1` gave a z-score of -0.0666.

`Cc1[nH]c2c(Cl)cccc2c1CCN` returned a z-score of 0.371.

As for `CC(C)N1C(=O)/C(=C/C=C/c2ccco2)C(=O)N(Cc2ccco2)C1=O`, the z-score is 6.08 (active). The figure for `CCOC(=O)c1c(C)n(CCOC)c2ccc(O)cc12` is 0.821; for `Cc1ccccc1C(O)(Cc1ccccc1)C1CN2CCC1CC2` (stereo not drawn) it is -0.323.

Molecule `CCOC(=O)c1c(C)n(CCN2CCN(C)CC2)c2ccc(OC)cc12` yielded a z-score of 1.21.

For `c1ccc(CCNCc2ccccc2)cc1`, the z-score is -0.78. Next, `COc1cccc(-n2c(O)c(C=NCc3ccc4c(c3)OCO4)c(=O)[nH]c2=O)c1`: -0.566; `CN(C(=O)Oc1ccc(Cl)c2cccnc12)c1ccccc1`: -0.251. The figure for `O=C(C1CCCN(c2nnc(-n3cccc3)s2)C1)N1CCC2(CC1)OCCO2` (stereo not drawn) is 0.546. Next, `O=C(c1cc2ccccn2n1)N1CCC2(CC1)OCCO2`: 4 (active).

As for `COc1ccccc1C1=NCc2nnc(C)n2-c2ccc(Cl)cc21`, the z-score is 0.478. `CCCCn1c(O)c(C(C)=NCCCN(C)C)c(=O)[nH]c1=O` gave a z-score of 0.319. Next, `OC12Oc3ccccc3C=C1N1CCC2CC1` (stereo not drawn): 2.17. Next, `CCCNS(=O)(=O)c1ccc(OCC(=O)N2CCN(Cc3ccc4c(c3)OCO4)CC2)cc1`: -0.266; `CCS(=O)(=O)NCc1nnc2n1-c1ccc(Cl)cc1C(c1ccccc1)=NC2`: -0.148. The figure for `CCN1CCN(CC(=O)c2c(C)n(Cc3ccccc3)c3ccc(OC)cc23)CC1` is 0.191; for `Cc1ccc(-c2nc(N(C)C3CCN(C)CC3)c3ccccc3n2)cc1` it is 2.91; for `O=C(C1CC(c2ccc(Cl)c(Cl)c2)=NO1)N1CCC2(CC1)OCCO2` (stereo not drawn) it is 0.509. With `c1ccc(CNCCc2ccc3c(c2)OCO3)nc1`, the z-score amounted to -0.496. For the molecule `CCC(COC(=O)NC)NC(=O)Oc1cccc(C)c1` (stereo not drawn), the z-score came to -0.336. Regarding `CC(C)CCn1c(=O)c(C(=O)Nc2ccccc2S(N)(=O)=O)c(O)c2ccccc21`, the z-score came out at 2. As to `Fc1ccc(NC2=NCCS2)cc1Cl`, the z-score is 4.82 (active). Next, `c1ccc2c(CNC3CCCCC3)c[nH]c2c1`: 4.16 (active). In the case of `CCN1CC=C(c2c[nH]c3ccccc23)CC1`, the z-score worked out at 2.05. The figure for `N#CC1=C(N)Oc2c(c(=O)oc3ccccc23)C1c1ccncc1` (stereo not drawn) is -0.0723. For the molecule `CCc1ccc(N2C(=O)NC(=O)C(Cc3ccc(OC)cc3OC)C2=O)cc1` (stereo not drawn), the z-score was -0.562. `CN1CCC(N(C)c2nc(-c3ccc([N+](=O)[O-])cc3)nc3ccccc23)CC1` had a z-score of 0.562. With `OCC12CO[C@@H]3c4ccccc4[C@H](OC1)N32` (stereo partly drawn), the z-score was -0.0926. In turn, `CCCCCCCSc1cc(OC)c(CCNC)cc1OC` returned a z-score of 2.15. The figure for `Clc1ccc2c(c1)C(c1ccccc1Cl)=NCc1nncn1-2` is 1.46. Next, `O=c1c2ccccc2nc(CSc2ncnc3nc[nH]c23)n1-c1ccc(Cl)c(Cl)c1`: -0.202; `CCCCn1c(O)c(C(CC)=NCc2cc(OC)cc(OC)c2)c(=O)[nH]c1=O`: -0.703; `CCOC(=O)c1sc(/N=C/c2c(O)n(-c3cccc(C)c3)c(=O)[nH]c2=O)c(C#N)c1C`: -0.627. The molecule `CCCCn1c(O)c(C(CC)=Nc2ccc(OC)cc2OC)c(=O)[nH]c1=O` displayed a z-score of -1.4. The figure for `O=C(O)C1(c2ccc(Cl)cc2)CCC1` is -0.279; for `Cc1ccc(-n2c(/C=C/c3ccc4c(c3)OCO4)nc3ccccc3c2=O)cc1` it is -0.143; for `Cc1ccc2nc(N3CCC(C(=O)N4CCC5(CC4)OCCO5)CC3)sc2c1` it is 4.28 (active). `S=C1CN=C(c2ccccc2Cl)c2cc(Cl)ccc2N1`: the z-score is 14.6 (active). The figure for `CC1CCC(NCCc2ccc3c(c2)OCO3)CC1` (stereo not drawn) is 0.00241. The figure for `O=C(NC(Oc1ccccc1)C(Cl)(Cl)Cl)c1ccccc1` (stereo not drawn) is -0.149. Next, `CCOC(=O)N(C)c1ccc(C(O)(C(=O)OCC)C(F)(F)F)cc1` (stereo not drawn): -0.0433; `CC(C)OC12Oc3ccccc3C=C1N1CCC2CC1` (stereo not drawn): 1.77.

On to `CCCCCCCC(=O)NC(Oc1ccccc1[N+](=O)[O-])C(Cl)(Cl)Cl` (stereo not drawn), for which the z-score is 0.238. `N=Cc1c(O)n(-c2cccc(Cl)c2)c(=O)[nH]c1=O` yielded a z-score of 0.745.

`CCCCn1c(C)c(C(=O)O)c2cc(OC)ccc21` displayed a z-score of -0.364. The figure for `CC(C(N)=O)N1CC(c2ccc(Cl)cc2)CC1=O` (stereo not drawn) is -0.161. The figure for `Cn1cccc1/C=C1/C(=O)NC(=O)N(Cc2ccccc2)C1=O` is -0.709; for `Cn1c(O)c(C=NCCN2CCNCC2)c(=O)n(C)c1=O` it is -0.337; for `COc1cc2[nH]c(=O)n(-c3ccccc3)c(=O)c2cc1OC` it is -0.252. Next, `O=P(OCC(F)(F)C(F)F)(N1CCCCC1)N1CCCCC1`: -0.0155; `O=C(COc1ccc(Cl)cc1)N1CCN(C/C=C/c2ccccc2)CC1`: -0.0408; `C=CCOC(=O)C1=C(C)OC(N)=C(C(=O)OCC)C12C(=O)N(CC(N)=O)c1ccccc12` (stereo not drawn): -0.605. Molecule `O=C(C1CCN(S(=O)(=O)c2ccccc2)CC1)N1CCC2(CC1)OCCO2` came in with a z-score of 0.255.

For `CC(C)CC(=O)NC(Oc1ccc(Cl)cc1)C(Cl)(Cl)Cl` (stereo not drawn), the z-score was -0.379. The figure for `C1=C(c2c[nH]c3ccccc23)CCNC1` is 1.29; for `CCCCn1c(O)c(C(C)=NCCCn2ccnc2)c(=O)[nH]c1=O` it is 2.03.
